Tg IFNy HTS – T. gondii growth inhibition with IFN-gamma, primary screen, cell-based. Toxoplasma gondii growth in IFN-gamma-treated host cells; stronger effect = lower value. activity change, negative = inhibition, % (no concentration beside the values). 3.8% of 69,000 active. AID 1259416, 2018; in the data active = activity change below about -70%, passing the limit was not always enough;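 also: host cells are HeLa cells infected with Toxoplasma gondii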
Numbers stand for hits; i = inactive; ! = not active in a repeat. This excerpt belongs to a sample that is enriched for hits.

SMILES	Tg IFNy HTS
CC(=O)OCC(=O)[C@H]1CC[C@H]2[C@@H]3CCC4=CC(=O)CC[C@]4(C)[C@H]3CC[C@]12C	-82!
Cc1ccc2[nH]cc(CCNC(=O)c3ccc(N4CCCC4)c(S(=O)(=O)N4CCCC4)c3)c2c1	i
CCOc1ccc(CNC(=O)C2=C(C)C(=O)OC23CCN(S(C)(=O)=O)CC3)cc1	i
Cc1ccc(S(=O)(=O)Oc2ccc3oc(=O)sc3c2)cc1	i
Clc1ccc(CNc2nc(SCc3ccccc3Cl)nc3ccccc23)cc1	i
Cc1ccc(C2c3[nH]c4ccccc4c3CCN2C(=O)c2cccc(Cl)c2)cc1 (centres undefined)	-89.2
COc1cccc(CNC(=O)Cn2ncc3c(N4CCCCCC4)ncnc32)c1	i
CC(C)N1CCO[C@H]2CN(C(=O)c3cnccn3)C[C@@H]21	i
Cc1nc(C(=O)Nc2ccccc2Cl)cc2c1[nH]c1ccccc12	-81
Cc1ccc(C)c(-c2coc(-c3ccc(NC(=O)Nc4ccccc4)cc3)n2)c1	i
CCCCN(C)Cc1ccc(C(=O)Nc2c(C)noc2C)cc1	i
Cc1ccc(C2(O)C(=O)N(Cc3nc(-c4ccccc4)oc3C)c3ccccc32)cc1 (centres undefined)	i
Cc1ccc2[nH]c(C(=O)N3CCN(c4ccccn4)CC3)c(NC(=O)c3ccc(Cl)cc3)c2c1	i
CCN1C(=O)CCc2cc(NS(=O)(=O)c3cccc(F)c3)ccc21	i
CCCn1c(=O)c(C(=O)NCCN(CC)CC)c(O)c2ccccc21	i
O=C(c1ccc2c(c1)OCO2)N1CCc2c([nH]c3ccccc23)C1c1ccc(Cl)cc1 (centres undefined)	-83.2
O=C(CSc1nnnn1-c1ccc2ccccc2c1)NCc1ccco1	i
COc1ccc(OCC(=O)N2CCC(C(=O)NCCc3csc(-c4ccccc4)n3)CC2)cc1	i
Cc1ccc(NC(=O)CN2CCC3(CC2)N=C(c2ccc(C(C)(C)C)cc2)C(=O)N3)cc1C	-76
COc1ccc(CNc2nc(-c3ccc(OC)cc3)nc3ccccc23)cc1	i
CCOC(=O)c1ccc(NC(=O)CSc2nnc(CNc3ccc(F)cc3)o2)cc1	-100
Cn1c(C(=O)NCc2cccc(F)c2)nc2c1CCN(S(C)(=O)=O)C2	i
Nc1nc(NCCc2ccc(O)cc2)nc2nc(-c3ccco3)nn12	-80.2
O=C(c1ccc(Cl)cc1)C1CCN(C(=O)NC23CC4CC(CC(C4)C2)C3)CC1	i
CSc1sc(C(C)=O)c(-c2ccc(Cl)cc2)c1C#N	i
SMILES	Tg IFNy HTS
CC(C)NC(=O)CC1CC2(CCN(Cc3ccccn3)CC2)c2ccccc21 (centres undefined)	i
COc1cc(C(=O)N2CCC(O)(CN(C)C)C2)ccn1 (centres undefined)	i
Cc1ccc(S(=O)(=O)N2CCC3(CC2)NCCN=C3NCc2ccc(C(F)(F)F)cc2)cc1C	i
CN1CCC(Cc2noc(CN3CCCCCCC3)n2)CC1	i
O=C(CS(=O)(=O)Cc1ccccc1)NCc1ccc2c(c1)OCO2	i
Cn1cccc1C(=O)N[C@H]1CN(S(C)(=O)=O)C2CCCOC21 (some centres undefined)	i
O=C(CCn1nnc2ccccc21)Nc1nnc(-c2ccc3c(c2)OCO3)s1	-103
COc1ccc(C#Cc2ccc3c(c2)[C@H]2[C@H](CCN2C(=O)Nc2ccc(C(F)(F)F)cc2)[C@H](CO)N3C)cc1	i
CC(=O)c1ccc(-c2cccs2)s1	i
COc1cccc(CNC(=O)N2CCc3nc(-c4ccccc4)sc3C2)c1	i
COc1cc(N2C[C@@H]3[C@@H]4CC[C@@H](C4)[C@@H]3C2)nc(N)n1	i
Cc1cccc(-c2nc(Cn3nnc(C(=O)NCc4ccc5c(c4)OCO5)c3C)c(C)o2)c1	-95
CC(C)c1ccc(S(=O)(=O)c2cnc(N3CCC(C(N)=O)(N4CCCCC4)CC3)nc2N)cc1	i
COc1cc2c(cc1-c1nccn1CCN1CCCOC1=O)CCC2	i
O=C1C(c2c(O)[nH]c3ccccc23)=Nc2ccccc21	i
Cc1ccc2[nH]c(C(=O)O)c(CN3CCCC4(CCNCC4)CC3)c2c1	i
Cc1ccc(S(=O)(=O)NCCc2csc(-c3ccc(Cl)cc3)n2)s1	i
O=S(=O)(Cc1ccccc1)N1CC2CN(Cc3cccc(Cl)c3)CC2C1 (centres undefined)	i
Cc1c(C(=O)Nc2ccc(N3CCC(N4CCOCC4)CC3)c(C#N)c2)cnn1-c1ccc(Cl)cc1	-83.9
CC(C(=O)N1CCC(C(O)(c2ccccc2)c2ccccc2)CC1)n1ccnc1 (centres undefined)	i
CC1CCN(c2ncnc3c2cnn3CC(=O)Nc2ccccc2C(F)(F)F)CC1	-81
COc1ncc(-c2cc(NCCN(C)C)nc3[nH]ccc23)c(OC)n1	i
COc1cc(NC(=S)NC(=O)c2cccs2)ccc1NC(=O)C(C)C	i
CN(C)C(=O)C1CC2CN(Cc3cnn(C)c3)CC1O2 (centres undefined)	i
CCN(CC)CCCNC(=O)c1cc2c(c3ccccc3n2CC2CC2)n1C	-77
SMILES	Tg IFNy HTS
CC1CCN(c2ncnc3c2cnn3CC(=O)Nc2cccc(C(F)(F)F)c2)CC1	-72
CN(C)c1ccc(CNC(=O)c2nc(Nc3ccc(F)cc3)c3ccccc3n2)cc1	i
COc1ccc(S(=O)(=O)Nc2ccc3c(c2)C(=O)N([C@H](C)CO)C[C@H](C)[C@H](CN(C)S(=O)(=O)c2ccc(Cl)cc2)OCCCC[C@H](C)O3)cc1	-82.0
COC(=O)c1c(NCc2ccccc2OC)c2cccc(Cl)c2[nH]c1=O	i
CC(=O)[C@]1(O)Cc2c(O)c3c(c(O)c2[C@@H](O[C@H]2C[C@H](N)[C@H](O)[C@H](C)O2)C1)C(=O)c1ccccc1C3=O	i
C[C@@H]1CCCCO[C@H](CN(C)Cc2ccncc2)[C@H](C)CN([C@H](C)CO)C(=O)c2cc(NS(=O)(=O)c3ccc(Cl)cc3)ccc2O1	-103.2
Cc1cnc(CN(C)Cc2cc3n(n2)CCNC3)[nH]1	i
CCc1ccc(CNC(=O)Cn2ncc3c(N4CCCCCC4)ncnc32)cc1	-92
COc1cccc(-c2nc3c(s2)N(C(C)C)C(C(=O)N2CCCCC2)C3)c1 (centres undefined)	i
O=c1[nH]c2cc(F)ccc2c(O)c1-c1nc(-c2ccncc2)no1	i
COC(=O)c1ccc(S(=O)(=O)N2CCC(c3nc4ccccc4s3)CC2)cc1	i
COCC(=O)N1CCc2c(nnn2CC2CC2)C1COC (centres undefined)	i
COc1ccc2c(c1)NC1(CCN(S(=O)(=O)c3ccc(Cl)c(Cl)c3)CC1)c1cccn1-2	i
CC(CNc1nc(-c2nnc(-c3ccccc3)o2)nc2ccccc12)c1ccccc1 (centres undefined)	-115
O=C(O)c1cccc(CC2CCN(C(=O)Cc3cccnc3)CC2)c1	i
CCn1c(C2CCCN(C(=O)Nc3cccc4ccccc34)C2)n[nH]c1=O (centres undefined)	i
O=C(CCCc1nc(-c2ccco2)no1)N1CC2C[C@@H]3CC1C[C@H](C2)C3	i
C=CCN(CC#Cc1ccccc1)C(=O)c1cc(=O)n(C)c(=O)n1C	i
Cc1ccc(-c2nc(C)c(CCNC(=O)C(=O)Nc3cccc(Cl)c3)s2)cc1	i
O=C1c2ccccc2-c2n[nH]c3cccc1c23	-90.9!
C[C@H](CO)N1C[C@H](C)[C@@H](CN(C)C(=O)[C@H](Cc2ccccc2)N(C)C)OCc2ccccc2-c2c(n(C)c3ccccc23)C1=O	i
CC(C)N(C)CC1CN(C(=O)c2cscn2)Cc2nccn2C1 (centres undefined)	i

Screening results deposited in PubChem by Broad Institute.
